Molecules are shown by their SMILES. Several values for one entry are separate records, joined by “and”; a condition that tells them apart may be missing. Equal entries are not always repeated. The panel holds about 83,000 compounds, 20% with a hit somewhere; the sample as a whole holds those more often.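 Single-dose data. Exposure time 48 hours. Values below 10 considered active.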 Activity calls are given as the source filed them.

For the experiment, the system named is MDA-MB-468 breast. Kind of experiment: NCI-60 one-dose screen, 48 h (100 = growth as untreated, 0 = no growth, -100 = all killed). The note with it: 10 µM unless noted.
`CC(C)=CCC[C@](C)(O)[C@H]1CC[C@]2(C)[C@@H]1CC[C@@H]1[C@@]3(C)CC/C(=N/O)C(C)(C)[C@@H]3CC[C@]12C`: the growth is -26.3% [100 µM] (active).
On to `Nc1ccc(Oc2ccccc2)c(Cl)c1`, for which the growth is 92.1% (inactive).
For `CCCOC(=O)n1cccc1`, the growth was 106% (inactive).
With `C=C(C)[C@@H]1CC[C@]2(COCCCNCCCN)CC[C@]3(C)[C@H](CC[C@@H]4[C@@]5(C)CC[C@H](O)C(C)(C)[C@@H]5CC[C@]43C)[C@@H]12`, the growth is -81.6% (active).
Regarding `CCCC(O)Cn1ncc(C(=O)OCC)c1NC(=O)NCc1ccccc1F` (stereo not given), the growth was 75.9% (inactive).
In the case of `CC1=C(C(=O)Nc2nc(-c3ccc(Cl)cc3)cs2)[C@H](c2ccc(O)cc2)NC(=O)N1`, the growth was 95% (inactive).
Regarding `COc1ccc(C(=O)/C=C/c2cc(-c3cc(OC)c(OC)c(OC)c3)n[nH]2)cc1OC`, the growth was -94.6% (active).
For `O=C(CSc1ccc(Cl)cc1)Nc1ccc(-c2nc3ccccc3s2)c(Cl)c1` the value was 52.1% (inactive).
In the case of `O=C(Nc1ccc(OCc2nnc(-c3ccccc3)o2)c(F)c1)Nc1ccc(Cl)c(Cl)c1`, the growth is 26.3% (inactive).
With `CCN(CC)CCN1C(=O)c2c(c3c4ccccc4[nH]c3c3ccc4ccccc4c23)C1=O`, the growth is 79.5% (inactive).
As to `Cc1ccc(N(CC2=NCCN2)c2cccc(O)c2)cc1`, the growth was 93.3% (inactive).
Turning to `O=C1CCC(C(=O)N/N=C/c2ccc([N+](=O)[O-])cc2)N1` (stereo not given), the growth is 110% (inactive).
Consider `CSc1nc2c(c(=O)[nH]1)C(c1ccc(C)cc1)C=C(C(=O)O)N2` (stereo not given), for which the growth was 114% (inactive).
In the case of `C/C(=C(/c1ccc(Cl)cc1)c1ccc(OCCN2CCCC2)cc1)c1ccccc1`, the growth is 62.4% (inactive).
For the compound `O=C1NC(=O)C(CC(=O)n2c(-c3ccccc3)nc3ccccc32)C(=O)N1`, the growth was 98.3% (inactive).
For `CCOC(=O)c1nn(C2CCCCO2)c2ccc(NC(=O)CN3CCCC3)cc12` (stereo not given) the value was 111% (inactive); for `CNC(=O)NN`, 107% (inactive); for `C=C1C(=O)O[C@H]2[C@H]1CC/C(COC(=O)NCCc1c[nH]c3ccc(Cl)cc13)=C\CC[C@@]1(C)O[C@@H]21`, -59% (active).
Regarding `Cc1c(C)c2c(c(C)c1NC(=O)/C=C\C(=O)O)CCC(C)(CCCC(C)CCCC(C)CCCC(C)C)O2` (stereo not given), the growth was -45.3% (active).
Next, `O=C(O)Cc1cc(=O)[nH]n(-c2ccccc2)c1=O`: 102% (inactive).
Turning to `O=[N+]([O-])c1ccc(NS(=O)(=O)c2ccccc2)c2ccccc12`, the growth is 17% (inactive).
For `CCn1c2ccc(/C=N/N(C)S(=O)(=O)CCN(C)C)cc2c2cc(/C=N/N(C)S(=O)(=O)CCN(C)C)ccc21` the value was 40.4% (inactive).
Regarding `C/C(=N\NC(N)=S)C(C)(C)O`, the growth was 26.2% (inactive).
As to `CC(C)(C)Nc1nc2c(OCCc3ccccc3)cccn2c1-c1ccc(Cl)cc1`, the growth was -22.4% (active).
For the compound `CCN1C(=O)N(CC)C2C1NN=c1s/c(=C\c3ccc(Cl)cc3Cl)c(=O)n12` (stereo not given), the growth is 5.35% (active).
For `OC1(c2ccccc2)c2ccccc2N(c2ccccc2)c2ccc(Cl)cc21` (stereo not given) the value was -75.3% (active).
With `COC(=O)c1c2c(c(C)[n+]([O-])c1C)C(=O)C=CC2=O`, the growth was -33% (active).
With `CCCCOc1ccc(/C=N/Nc2cc(C)nc3ccc(Br)cc23)cc1`, the growth was 32.2% (inactive).
Next, `CCNC(=O)Nc1nc2ccc(Oc3ccnc(C(=O)NC)c3)cc2s1`: 50.8% (inactive); `COc1ccccc1CNCCCN1C(=O)c2ccc3c4c(ccc(c24)C1=O)C(=O)N(CCCNCCCCNCCCCN)C3=O`: -47% (active).
`COc1ccc(CCn2cnn3c(=O)c4ccccc4nc3c2=O)cc1OC`: the growth was 93.5% (inactive) and 94.3% (inactive).
Next, `Nc1ccn(C2CC(N)C(CO)O2)c(=O)n1` (stereo not given): 101% (inactive); `Nc1nc2c(c3ncncc13)C(c1cccc(C(F)(F)F)c1)Cc1ncncc1-2` (stereo not given): -10.4% (active); `Nc1cc(N)c(N=Nc2ccc(S(=O)(=O)O)cc2)cc1N=Nc1ccc(-c2ccc(N=Nc3ccc(O)c(C(=O)O)c3)cc2)cc1`: 97.6% (inactive).
For `COc1ccc(-c2n/c(=C\c3c(O)[nH]c4ccc(OC)cc34)cc3c2=Nc2ccccc2-3)cc1` the value was -46.8% (active); for `Cn1c(C(=O)c2cccc3ccccc23)nc2ccccc21`, -1.13% (active); for `COc1ccc(-c2cc(-c3cc4ccccc4oc3=O)n(-c3ccccc3)n2)cc1`, 87.3% (inactive).
For `COc1cc(C2NC(c3ccc(Cl)cc3)C(C)/C(=N/NC(N)=S)C2C)cc(OC)c1OC` (stereo not given), the growth was 88% (inactive).
For `CCOC(=O)c1ccc(NC(=O)NC2=NCCS2)cc1`, the growth was 29.6% (inactive).
Turning to `N#C/C(=C\c1ccc(Br)cc1)n1nnc2c(F)cccc21`, the growth was -10.8% (active).

For the origin of these results see PubChem BioAssay (NCI).
